Source: PubChem BioAssay (NCI)
This is part of a sample that, as a whole, favours compounds with a hit. Of some 83,000 tested, about 20% had one in any assay.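 Treatment: one concentration, 48 hours, 96-well format. Scoring: percent growth, with anything below 10 considered active.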 Calls of active or inactive are those of the source.

Columns and labels:
Assay in all cases: NCI-60 one-dose screen, 48 h (100 = growth as untreated, 0 = no growth, -100 = all killed)
Conditions in all cases: 10 µM unless noted
SK-MEL-2 melanoma = tested on: SK-MEL-2 melanoma
EKVX NSCLC = tested on: EKVX NSCLC
SN12C renal = tested on: SN12C renal
UO-31 renal = tested on: UO-31 renal
TK-10 renal = tested on: TK-10 renal
ACHN renal = tested on: ACHN renal
CAKI-1 renal = tested on: CAKI-1 renal
A498 renal = tested on: A498 renal
CCRF-CEM leukemia = tested on: CCRF-CEM leukemia
SR leukemia = tested on: SR leukemia
RPMI-8226 leukemia = tested on: RPMI-8226 leukemia
OVCAR-8 ovarian = tested on: OVCAR-8 ovarian
OVCAR-5 ovarian = tested on: OVCAR-5 ovarian
OVCAR-4 ovarian = tested on: OVCAR-4 ovarian
SK-OV-3 ovarian = tested on: SK-OV-3 ovarian
IGROV1 ovarian = tested on: IGROV1 ovarian
OVCAR-3 ovarian = tested on: OVCAR-3 ovarian
HS 578T breast = tested on: HS 578T breast
NCI/ADR-RES ovarian = tested on: NCI/ADR-RES ovarian
MOLT-4 leukemia = tested on: MOLT-4 leukemia

Measured: growth

CC(CCc1ccc(Cl)c(Cl)c1)NCc1ccc(C(C)(C)C)cc1 (stereo unspecified)
inactive: SK-MEL-2 melanoma 105% | EKVX NSCLC 102% | SN12C renal 91.9% | UO-31 renal 78.6% | TK-10 renal 78.4% | ACHN renal 92.7% | CAKI-1 renal 85.9% | A498 renal 90.8% | CCRF-CEM leukemia 77.2% | RPMI-8226 leukemia 74.5% | OVCAR-8 ovarian 85.8% | OVCAR-5 ovarian 91.3% | OVCAR-4 ovarian 88.1% | SK-OV-3 ovarian 93.6% | IGROV1 ovarian 90.3% | OVCAR-3 ovarian 98.2% | HS 578T breast 85.2% | NCI/ADR-RES ovarian 86.3%
active: SR leukemia -10.5%

COC(=O)[C@]12CC[C@@H](C)[C@H](C)[C@@H]1C1=CC[C@@H]3[C@@]4(C)C(C=O)=C[C@@](C)(COC(=O)c5ccco5)[C@@H]4C(=O)C[C@@]3(C)[C@]1(C)CC2
inactive: EKVX NSCLC 38.3% | SN12C renal 42% | UO-31 renal 29.7% | TK-10 renal 29.7% | ACHN renal 13.4% | CAKI-1 renal 38.8% | A498 renal 65.5% | SR leukemia 32.5% | RPMI-8226 leukemia 14.6% | OVCAR-8 ovarian 24.8% | OVCAR-5 ovarian 59.4% | OVCAR-4 ovarian 29.8% | SK-OV-3 ovarian 33.7% | IGROV1 ovarian 51.8% | OVCAR-3 ovarian 40.4% | HS 578T breast 65.3% | NCI/ADR-RES ovarian 28.4%
active: SK-MEL-2 melanoma -31.8% | CCRF-CEM leukemia 5.47%

CC(=O)C(C)Cc1cc2c(cc1C)C(C)(C)CCC2(C)C (stereo unspecified)
inactive: SK-MEL-2 melanoma 94.8% | EKVX NSCLC 94.4% | SN12C renal 103% | UO-31 renal 101% | TK-10 renal 100% | ACHN renal 104% | CAKI-1 renal 97.6% | A498 renal 108% | CCRF-CEM leukemia 121% | SR leukemia 131% | RPMI-8226 leukemia 100% | OVCAR-8 ovarian 101% | OVCAR-5 ovarian 98.6% | OVCAR-4 ovarian 104% | SK-OV-3 ovarian 85.7% | IGROV1 ovarian 114% | OVCAR-3 ovarian 108% | HS 578T breast 102% | NCI/ADR-RES ovarian 98.8%

Cc1cc(NCc2cc(Nc3ccnc4cc(Cl)ccc34)ccc2F)nc(N2CCCC2)n1
inactive: SK-MEL-2 melanoma 93.5% | EKVX NSCLC 17.3% | SN12C renal 35.8% | CAKI-1 renal 71.5% | A498 renal 59.2% | SK-OV-3 ovarian 51.1% | HS 578T breast 56.8% | NCI/ADR-RES ovarian 12.7%
active: UO-31 renal -50.9% | TK-10 renal -35.8% | ACHN renal -69.2% | CCRF-CEM leukemia -22.5% | SR leukemia -23.9% | RPMI-8226 leukemia -24.2% | OVCAR-8 ovarian 2.5% | OVCAR-5 ovarian 6.27% | OVCAR-4 ovarian -0.25% | IGROV1 ovarian -2.2% | OVCAR-3 ovarian -73.6%

Fc1cnc(NC2CC2)nc1-c1cnc2ccc(N3CCOCC3)cn12
active: SK-MEL-2 melanoma -34.1% | EKVX NSCLC -19.5% | SN12C renal 8.74% | UO-31 renal 7.85% | TK-10 renal 6.32% | ACHN renal 3.03% | CAKI-1 renal 4.17% | A498 renal -29.5% | CCRF-CEM leukemia 6.3% | MOLT-4 leukemia 2.32% | OVCAR-8 ovarian 9.65% | OVCAR-4 ovarian -1.69% | IGROV1 ovarian 4.44% | OVCAR-3 ovarian 4.44% | HS 578T breast -7.95% | NCI/ADR-RES ovarian 7.33%
inactive: SK-OV-3 ovarian 20.6%

Cn1cc2c(c1)-c1nc(Nc3ccccc3)ncc1CC2
inactive: SK-MEL-2 melanoma 73.6% | EKVX NSCLC 54.6% | SN12C renal 64.8% | UO-31 renal 46.2% | TK-10 renal 61.9% | ACHN renal 47.8% | CAKI-1 renal 48.8% | CCRF-CEM leukemia 61.2% | MOLT-4 leukemia 44.6% | OVCAR-8 ovarian 79.6% | OVCAR-4 ovarian 69.3% | SK-OV-3 ovarian 77.6% | IGROV1 ovarian 58.6% | OVCAR-3 ovarian 69.5% | HS 578T breast 78.4% | NCI/ADR-RES ovarian 71.6%
active: A498 renal 6.32%

COc1cc(-c2nn(-c3ccccc3)cc2-c2ccnc(NCCNS(=O)(=O)c3ccc(Cl)cc3)n2)ccc1Cl
active: SR leukemia -19.4%
inactive: SK-MEL-2 melanoma 61.2% | EKVX NSCLC 37% | SN12C renal 26.8% | UO-31 renal 21.2% | TK-10 renal 43% | ACHN renal 15.4% | CAKI-1 renal 28.9% | A498 renal 32% | CCRF-CEM leukemia 35.8% | RPMI-8226 leukemia 35% | OVCAR-8 ovarian 36.1% | OVCAR-5 ovarian 68.8% | OVCAR-4 ovarian 38.3% | SK-OV-3 ovarian 22.7% | IGROV1 ovarian 38.2% | OVCAR-3 ovarian 35.1% | HS 578T breast 58.4% | NCI/ADR-RES ovarian 31.7%

O=C(CC(SCc1ccccc1)c1ccccc1)c1ccccc1 (stereo unspecified)
inactive: SK-MEL-2 melanoma 120% | EKVX NSCLC 82.4% | SN12C renal 98.8% | UO-31 renal 84.7% | TK-10 renal 87.3% | ACHN renal 99.6% | CAKI-1 renal 95.8% | A498 renal 81.8% | CCRF-CEM leukemia 95.9% | SR leukemia 41% | RPMI-8226 leukemia 38.5% | OVCAR-8 ovarian 103% | OVCAR-5 ovarian 98.4% | OVCAR-4 ovarian 90% | SK-OV-3 ovarian 99.7% | IGROV1 ovarian 91.4% | OVCAR-3 ovarian 86.5% | HS 578T breast 107% | NCI/ADR-RES ovarian 93.5%

NC(=O)c1ccc[n+](Cc2ccc(Cl)cc2Cl)c1
active: SR leukemia 7.84%
inactive: SK-MEL-2 melanoma 95.7% | EKVX NSCLC 107% | SN12C renal 101% | UO-31 renal 99.8% | TK-10 renal 88.4% | ACHN renal 109% | CAKI-1 renal 107% | A498 renal 99.8% | CCRF-CEM leukemia 97.4% | RPMI-8226 leukemia 93% | OVCAR-8 ovarian 99.5% | OVCAR-5 ovarian 96.9% | OVCAR-4 ovarian 109% | SK-OV-3 ovarian 97.2% | IGROV1 ovarian 105% | OVCAR-3 ovarian 109% | HS 578T breast 99.4% | NCI/ADR-RES ovarian 111%

COc1ccc(N2CCN(c3nc(-c4cc(OC)c(OC)c(OC)c4)nc4ccccc34)CC2)cc1
inactive: SK-MEL-2 melanoma 93.6% | EKVX NSCLC 85% | SN12C renal 90.1% | UO-31 renal 69.9% | TK-10 renal 113% | ACHN renal 90.6% | CAKI-1 renal 84.1% | A498 renal 79.5% | CCRF-CEM leukemia 91.3% | SR leukemia 42.6% | RPMI-8226 leukemia 54.8% | OVCAR-8 ovarian 71.1% | OVCAR-5 ovarian 93.5% | OVCAR-4 ovarian 88% | SK-OV-3 ovarian 91.4% | IGROV1 ovarian 97% | OVCAR-3 ovarian 94.6% | HS 578T breast 65.2% | NCI/ADR-RES ovarian 65.3%

O=c1c2cc(F)ccc2sc2c(Nc3cccnc3)nc3ccccc3c12
active: MOLT-4 leukemia 4.56%
inactive: SK-MEL-2 melanoma 109% | EKVX NSCLC 83.2% | SN12C renal 93.4% | UO-31 renal 79.7% | TK-10 renal 96.3% | ACHN renal 73.5% | CAKI-1 renal 69.1% | A498 renal 79.5% | CCRF-CEM leukemia 28.2% | OVCAR-8 ovarian 89.1% | OVCAR-5 ovarian 57.8% | SK-OV-3 ovarian 93.9% | IGROV1 ovarian 73.7% | OVCAR-3 ovarian 108% | HS 578T breast 74% | NCI/ADR-RES ovarian 90.4%

COc1cccc(C(=O)NCCCNc2cc(-c3cn(-c4ccccc4)nc3-c3cccc(OC)c3)ccn2)c1
active: SR leukemia 8.19%
inactive: SK-MEL-2 melanoma 70.2% | EKVX NSCLC 60.1% | SN12C renal 61.1% | UO-31 renal 26.6% | TK-10 renal 55.2% | ACHN renal 60.9% | CAKI-1 renal 65.4% | A498 renal 49.2% | CCRF-CEM leukemia 24.7% | RPMI-8226 leukemia 25.3% | OVCAR-8 ovarian 26.7% | OVCAR-5 ovarian 82.1% | OVCAR-4 ovarian 37.9% | SK-OV-3 ovarian 48.8% | IGROV1 ovarian 58.9% | OVCAR-3 ovarian 53.3% | HS 578T breast 47.5% | NCI/ADR-RES ovarian 22.1%

CC(C)Sc1nc(NNC(N)=S)c(C#N)c(-c2ccc(F)cc2)n1
inactive: SK-MEL-2 melanoma 103% | EKVX NSCLC 96.7% | SN12C renal 96.1% | UO-31 renal 79.7% | TK-10 renal 96.3% | ACHN renal 94.3% | CAKI-1 renal 88.8% | A498 renal 61.7% | CCRF-CEM leukemia 93.2% | MOLT-4 leukemia 95.7% | OVCAR-5 ovarian 88.3% | OVCAR-4 ovarian 102% | SK-OV-3 ovarian 83.9% | IGROV1 ovarian 97.1% | OVCAR-3 ovarian 113% | HS 578T breast 101% | NCI/ADR-RES ovarian 99%

O=C(NCCCNc1cc(-c2cn(-c3ccccc3)nc2-c2cccc(O)c2)ccn1)c1ccccc1
active: SR leukemia -25.8% | RPMI-8226 leukemia -7.45% | HS 578T breast -6.38%
inactive: SK-MEL-2 melanoma 26.8% | EKVX NSCLC 47.6% | SN12C renal 61.1% | UO-31 renal 22.6% | TK-10 renal 67.3% | ACHN renal 45.8% | CAKI-1 renal 37.3% | A498 renal 31.1% | CCRF-CEM leukemia 36.6% | OVCAR-8 ovarian 27.5% | OVCAR-5 ovarian 63.3% | OVCAR-4 ovarian 38.1% | SK-OV-3 ovarian 37.7% | IGROV1 ovarian 50.8% | OVCAR-3 ovarian 45.8% | NCI/ADR-RES ovarian 25.8%

CN1CCN(CCCOc2ccc3nc(Nc4ccc(F)c(F)c4)ccc3c2)CC1
inactive: SK-MEL-2 melanoma 54.4% | EKVX NSCLC 61.7% | SN12C renal 68% | UO-31 renal 47.4% | TK-10 renal 41.7% | ACHN renal 44.3% | CAKI-1 renal 73.3% | A498 renal 33.4% | CCRF-CEM leukemia 17.2% | RPMI-8226 leukemia 28.8% | OVCAR-8 ovarian 53.1% | OVCAR-5 ovarian 41% | OVCAR-4 ovarian 51.2% | SK-OV-3 ovarian 49.6% | IGROV1 ovarian 58.9% | OVCAR-3 ovarian 67.4% | HS 578T breast 33.8% | NCI/ADR-RES ovarian 70.6%
active: SR leukemia -6.22%

Cc1cc(NCCCCNc2ccnc3cc(Cl)ccc23)nc(Nc2ccc(C(=O)N3CCCC3)cc2)n1
active: CCRF-CEM leukemia 2.01% | SR leukemia -28.9% | RPMI-8226 leukemia 2.17%
inactive: SK-MEL-2 melanoma 91.2% | EKVX NSCLC 79% | SN12C renal 70.4% | UO-31 renal 75.4% | TK-10 renal 115% | ACHN renal 60.7% | CAKI-1 renal 97.1% | A498 renal 62.6% | OVCAR-8 ovarian 11.5% | OVCAR-5 ovarian 108% | OVCAR-4 ovarian 48.4% | SK-OV-3 ovarian 106% | IGROV1 ovarian 81.9% | OVCAR-3 ovarian 60.6% | HS 578T breast 89.8% | NCI/ADR-RES ovarian 94.8%
